RORg inh – ROR gamma (mouse) transcription inhibition; Drosophila S2 Gal4-RORgamma UAS-luciferase reporter, 20 h; Potency, µM (doses to about 53.6 µM), usual class: inhibitors; 5.4% of 310,000 active; further: nearly all actives have a fitted effect of over 60% in size
Target sequence (P51450 whole entry, looked up, the tested form may be a part): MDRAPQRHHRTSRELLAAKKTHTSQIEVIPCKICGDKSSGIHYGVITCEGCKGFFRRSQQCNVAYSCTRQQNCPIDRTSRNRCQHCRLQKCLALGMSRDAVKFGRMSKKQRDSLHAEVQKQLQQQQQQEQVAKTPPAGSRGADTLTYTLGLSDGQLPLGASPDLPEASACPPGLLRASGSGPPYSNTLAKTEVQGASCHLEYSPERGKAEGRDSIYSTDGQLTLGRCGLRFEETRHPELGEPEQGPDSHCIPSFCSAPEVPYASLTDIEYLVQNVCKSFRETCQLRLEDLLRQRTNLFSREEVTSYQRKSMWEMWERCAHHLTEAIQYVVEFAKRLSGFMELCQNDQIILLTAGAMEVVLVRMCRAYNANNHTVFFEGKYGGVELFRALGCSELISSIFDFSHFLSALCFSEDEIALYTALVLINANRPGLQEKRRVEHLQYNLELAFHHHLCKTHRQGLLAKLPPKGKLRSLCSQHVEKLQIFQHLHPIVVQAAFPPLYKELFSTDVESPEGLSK
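Stably transfected Drosophila Schneider cells are the test system, with ROR gamma fused to Gal4 and luciferase under UAS control; luminescence is read after 20 hr of 700 uM copper sulfate induction at ambient temperature.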
MCF10A rereplic – induces DNA re-replication in MCF 10a normal breast cells; MCF 10A DNA re-replication, Hoechst nuclear intensity, 48 h; Potency, µM (titrated, usually from 46.1 µM), hits mostly activators; 2.9% of 350,000 active; further: nearly all actives have a fitted effect of over 50% in size
VP16 counter – Gal4-VP16 reporter inhibition counter-screen; 3.5% of 310,000 active; Potency, µM (top dose mostly 53.6 µM), usual class: inhibitors; AID 2546; Drosophila S2 Gal4-VP16 UAS-luciferase, luminescence, 20 h;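 further: Gal4-VP16 expression switched on by copper sulfate through the metallothionein promoter; nearly all actives have a fitted effect of over 50% in size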
SW480 rerep – induces DNA re-replication in SW480 colon adenocarcinoma cells; SW480 DNA re-replication, Hoechst DNA content imaging, 48 h; Potency, µM (top dose mostly 46.1 µM), most hits filed as activators; 1.8% of 340,000 active; further: nearly all actives have a fitted effect of over 55% in size
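SW480 cells exposed to compounds for 48 hr at 37 C, 5% CO2, then Hoechst-stained 40 min. Nuclear DNA content imaged by fluorescence scanning (405 nm excitation, 500-530 nm emission); re-replication scored as increased high-intensity nuclei.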
ELG1 DNA repair – ELG1-dependent DNA repair inhibition | HEK293T ELG1-luciferase reporter, luminescence, 16 h; DNA damage induced by 5-fluorouridine | Potency, µM (highest dose often 46.1 µM), most hits filed as inhibitors | 2.3% of 330,000 active; further: nearly all actives have a fitted effect of over 55% in size
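Quantitative HTS, concentration-response format. 2,000 cells/well co-treated with 5-fluorouridine and compound, 16 hr in 5% CO2 at 37 °C; ONE-Glo luminescence read after 30 min.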
A number is an active result; – = inactive; ? = inconclusive; · = not tested or not shown; [ ] = dose if it differs, or a comment. Rows were chosen to be rich in hits. Some 10% of all compounds tested hit in one or more screens of this group. The call rests on the fitted dose curve; in most records, active means well fitted curve in the direction sought with a large enough effect; inconclusive means small, poorly fitted or top-dose-only effect, or another doubt; inactive means no such curve, though single readings can be large; an effect the other way counts as inactive or inconclusive.

SMILES	RORg inh	MCF10A rereplic	VP16 counter	SW480 rerep	ELG1 DNA repair
CCOc1ccc(NC(=O)CNC(=O)c2ccc(OC)c(OC)c2)cc1	–	–	–	–	·
COCCn1c(=O)[nH]c2cc(C(=O)Nc3cccc(C(C)=O)c3)ccc2c1=O	–	–	–	–	–
O=S(=O)(c1ccccc1)N1CCN(C2CCCCCCC2)CC1	13µM	?	–	–	–
CC(C)NC(=O)NC(=O)CSc1nnc(C(F)(F)F)n1C	–	–	–	–	–
Cc1cccc(C)c1OCC(O)CN1CCc2ccccc2C1 (stereo unspecified)	·	–	·	–	·
O=C(NCCCCNC(=O)c1ccc(Br)cc1)c1ccc(Br)cc1	–	–	–	–	–
O=C1[C@@H]2Cc3c([nH]c4ccccc34)C(c3ccc([N+](=O)[O-])cc3)N2C(=O)CN1C1CC1 (stereo partly specified)	–	–	–	–	?
Cc1cc(C(=O)OCC(=O)N2CCC(C)CC2)c2ccccc2n1	·	–	·	–	–
Cc1nc2ccccc2c(=O)n1/N=C/c1ccc(O)cc1O	–	–	–	–	–
O=C(O)c1ccc(N/N=C/c2ccc(-c3ccc(Br)cc3)o2)cc1	?	?	–	20.6µM	?
Cc1ccc(NC(=O)c2cc(C(=O)c3cc(Cl)ccc3O)cn(-c3ccc(C)cc3)c2=O)cc1	?	–	–	–	26µM
Clc1ccc(Cn2c(-c3cccnc3Cl)nc3ccccc32)c(Cl)c1	–	16µM	–	–	–
NC(=O)[C@@H]1CC2(CC(c3cccc(NC(=O)CC(c4ccccc4)c4ccccc4)c3)=NO2)CN1C(=O)COc1ccc(Cl)cc1 (stereo partly specified)	–	–	–	–[9.22 µM]	13µM
N/C(Cc1ccc(Cl)cc1)=N\OC(=O)c1cccc2ccccc12	?	–	10µM	?	?
COc1ccc(-c2csc(NC(=S)NC(=O)/C=C/c3ccco3)n2)cc1OC	7.9µM	6.5µM	14µM	9.2µM	?
Cc1cccc(C(=O)O/N=C(\N)c2cccc([N+](=O)[O-])c2)c1	?	–	?	–	?
CCN(CC)S(=O)(=O)N1CCC(C(=O)NC2CCCc3ccccc32)CC1 (stereo unspecified)	–	–	–	–	16µM
CCCn1c2ccc(C)cc2c2nnc(SCCN3CCOCC3)nc21	–	–	–	–	?
C=CCn1c(SCC(N)=O)nnc1-c1cnccn1	–	–	–	–	–
CCC(C(=O)OC(C)C(=O)Nc1ccc(Cl)cn1)c1ccccc1 (stereo unspecified)	–	–	–	–	–
Nc1cc(C(F)(F)F)ccc1OCC1CCCO1 (stereo unspecified)	–	–	–	–	?
COC(=O)c1[nH]c2ccccc2c1NC(=O)CN1CCN(C(=O)c2ccco2)CC1	–	–	–	–[9.22 µM]	20.6µM
CCOc1ccccc1NC(=S)Nc1ccc(S(N)(=O)=O)cc1	11µM	–	–	–	–
Cc1cccc(C)c1Nc1nc2ccccc2o1	16µM	–	?	–	–
CC1CCC2C(=O)N(c3ccc(C(=O)Oc4cccc5cccnc45)cc3)C(=O)C2C1 (stereo unspecified)	6.31µM	?	3.16µM	–	?
SMILES	RORg inh	MCF10A rereplic	VP16 counter	SW480 rerep	ELG1 DNA repair
Cc1cccc(OCC(=O)Nc2ccc(NC(=O)c3ccco3)cc2)c1	–	–	–	–	?
O=C(COC(=O)COc1ccccc1[N+](=O)[O-])Nc1cccc(Br)c1	–	–	–	–	–
O=C(NC(=S)NCC1CCCO1)c1ccc(Cl)cc1Cl (stereo unspecified)	11µM	–	?	–	?
CCN(c1ccc(NC(=O)COC(=O)CCc2cc(OC)c(OC)c(OC)c2)cc1)C(C)C	?	–	–	–	?
O=C(CSc1ncnc2ccccc12)Nc1cc(S(=O)(=O)N2CCCCC2)ccc1Cl	?	–	–	–	21µM
CC1(C(=O)Nc2nnc(SCc3ccccc3)s2)Cc2ccccc2C(=O)O1 (stereo unspecified)	10µM	–	–	–	–
Cc1ccc(C2=NC3(CCCC3)N=C2SCC(=O)Nc2ccc3c(c2)OCCO3)cc1	?	?	–	21µM	?
COc1cc(Cl)c(NC2=CC(=O)C(=O)c3ccccc32)c(OC)c1	·	3.26µM	·	8.2µM	–
COC(=O)c1sccc1NC(=O)Nc1ccc(F)cc1	?	–	–	–	–
COc1ccc(-n2ccnc2SCC(=O)NCc2ccc(F)cc2)c(OC)c1	–	?	–	?	–
Cc1c(-c2n[nH]c(=S)n2-c2ccc(C(F)(F)F)cc2)nnn1-c1ccccc1	5.6µM	–	?	–	–
CCOc1ccc(-c2nnc(NC(=O)c3ccc(OCC(C)C)c(OC)c3)o2)cc1	0.0282µM	?	0.0251µM	–[9.22 µM]	–
CCc1ccccc1NC(=O)CN1CCN(C(=O)CCC(=O)N2CCC(c3ccccc3)=N2)CC1	·	–	·	–	?
O=C(Nc1ccc2sccc2c1)c1ccc(Cl)s1	?	18µM	–	–	?
COc1ccc(S(=O)(=O)N2CCCCCC2)cc1C(=O)N(C)CC(=O)Nc1ccccc1Br	·	–	·	–	–
CCNC(=O)C1CCCN1S(=O)(=O)c1ccc2ccccc2c1 (stereo unspecified)	–	–	–	–	–
O=C(N/N=C/c1cccnc1)c1ccccc1OCc1ccc(Cl)cc1	–	·	–	·	23µM
O=C(N/N=C/c1ccc(-c2cccc(C(F)(F)F)c2)o1)c1ccccc1Br	11µM	–	–	–	?
CCCCN1C(=O)C(C#N)CC2=C1CC(C)(C)CC2=O (stereo unspecified)	·	–	·	–	·
CC(NC(=S)Nc1cccc(F)c1)C(c1cccs1)N1CCOCC1 (stereo unspecified)	8.9µM	–	?	–	–
Cc1ccc(NC(=O)CN2CCC(Cc3ccccc3)CC2)cc1S(=O)(=O)N(C)C	–	?	–	12µM	?
COc1cc(OC)cc(C(=O)NNC(=O)c2ccc3c(c2)OCCO3)c1	·	–	·	–	?
COc1cc(CN2CCNC(=O)C2CC(=O)N2CCCN(C(C)=O)CC2)cc(OC)c1 (stereo unspecified)	?	–	–	–	–
COc1ccc(F)cc1C1=CC(=O)C[C@H](c2ccc3c(c2)OCO3)C1	·	?	·	?	–
CCCc1nc2ccc(NC(=O)NCCC(=O)OCC)cc2c(=O)n1Cc1cccc(Cl)c1	–	–	–	–	?
Nc1c(C(=O)N/N=C/c2ccc(F)cc2)oc2nc(-c3ccccc3)cc(-c3ccco3)c12	–	20.6µM	–	–	–
Cc1ccc(NC(=S)NCCO)c(C)c1	–	–	–	–	–
c1ccc(Oc2ncnc3ccccc23)cc1	·	–	·	–	·
CCNCC(=O)N1c2ccccc2CCc2ccc(NC(=O)OCC)cc21	–	–	–	–	–
C=C1c2ccccc2NC(=S)N1Cc1ccc2c(c1)OCO2	3.2µM	–	?	–	?

Screening results (PubChem)
